Results reported in PubChem BioAssay (NCATS).
Inconclusive results are not listed. Active and inactive are the calls of the source. Calls follow the shape of the dose curve; as a rule, active = well fitted curve in the direction sought with a large enough effect; inconclusive = small, poorly fitted or top-dose-only effect, or another doubt; inactive = no such curve, though single readings can be large; an effect the other way counts as inactive or inconclusive.

What was measured:
[1] = qHTS of pediatric cancer cell lines to identify multiple opportunities for drug repurposing: Primary screen for SK-N-SH cells (AID 1347098); also: nearly all actives have a fitted effect of over 65% in size; also: potency is read from the fitted curve at half-maximal effect;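 as to activity change, negative = cytotoxic: DMSO served as neutral control and bortezomib at 2.3 µM as positive control; % is scaled to controls: 0 for no effect and ±100 for the full control effect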
Procedure, shortened: (§1)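 Cells (500-1,000/well) rested 5 h, then received compounds for 48 h; metabolically active cells were measured by CellTiter-Glo luminescence. Final concentrations spanned up to 46 µM (MIPE, 11-point) or 0.59 nM-46 µM (NPC, 8-point) in primary screens, 11-point in follow-ups.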

[2] = qHTS of pediatric cancer cell lines to identify multiple opportunities for drug repurposing: Primary screen for NB1643 cells (AID 1347099); also: nearly all actives have a fitted effect of over 50% in size; also: potency is read from the fitted curve at half-maximal effect;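 as to activity change, negative = cytotoxic: plate controls were DMSO neutral control for no effect and bortezomib positive control for full effect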
Procedure, shortened: (§2)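 CRCs from 8- or 11-point titrations (lowest final 0.59 nM NPC, 0.78 nM MIPE). Cell viability: CellTiter-Glo after 48 h incubation, 15 min room-temperature development, luminescence imaging.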

[3] = qHTS of pediatric cancer cell lines to identify multiple opportunities for drug repurposing: Primary screen for LAN-5 cells (AID 1347100); also: potency is read from the fitted curve at half-maximal effect;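 as to activity change, negative = cytotoxic: plate controls were DMSO neutral control for no effect and bortezomib positive control for full effect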
Procedure, shortened: (§3)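 Cells (500-1,000/well) in growth media were settled 5 h at 37 degrees C, then given compounds for 48 h. Viability was read as CellTiter-Glo luminescence. Primary runs used MIPE at 11 points (0.78 nM-46 µM) and NPC at 8 points (0.59 nM-46 µM); follow-ups used 11 points.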

[4] = qHTS of pediatric cancer cell lines to identify multiple opportunities for drug repurposing: Primary screen for BT-12 cells (AID 1347101); also: nearly all actives have a fitted effect of over 25% in size; also: potency is read from the fitted curve at half-maximal effect;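 as to activity change, negative = cytotoxic: plate controls were DMSO for no effect and bortezomib positive control for full effect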
Procedure, shortened: as §1

[5] = qHTS of pediatric cancer cell lines to identify multiple opportunities for drug repurposing: Primary screen for Rh18 cells (AID 1347102); also: nearly all actives have a fitted effect of over 65% in size; also: potency is read from the fitted curve at half-maximal effect; as to activity change, negative = cytotoxic: % is scaled to controls: 0 for no effect and ±100 for the full control effect
Procedure, shortened: as §3

[6] = qHTS of pediatric cancer cell lines to identify multiple opportunities for drug repurposing: Primary screen for OHS-50 cells (AID 1347103); also: nearly all actives have a fitted effect of over 40% in size; also: potency is read from the fitted curve at half-maximal effect;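 as to activity change, negative = cytotoxic: plate controls were DMSO neutral control for no effect and bortezomib positive control for full effect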
Procedure, shortened: as §1

[7] = qHTS of pediatric cancer cell lines to identify multiple opportunities for drug repurposing: Primary screen for MG 63 (6-TG R) cells (AID 1347105); also: nearly all actives have a fitted effect of over 50% in size; also: potency is read from the fitted curve at half-maximal effect; as to activity change, negative = cytotoxic: % is scaled to controls: 0 for no effect and ±100 for the full control effect
Procedure, shortened: as §2

[8] = qHTS of pediatric cancer cell lines to identify multiple opportunities for drug repurposing: Primary screen for control Hh wild type fibroblast cells (AID 1347106);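 also: series mostly up to about 46 µM; % is scaled to controls: 0 for no effect and ±100 for the full control effect; a drop in luminescence marks cytotoxicity and a rise apparent proliferation; nearly all actives have a fitted effect of over 55% in size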
Procedure, shortened: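 Viability after 48 h compound treatment at 37C, 500-1,000 cells/well, read as ATP luminescence with CellTiter-Glo. Primary screens used 11-point (MIPE, 0.78 nM-46 µM) or 8-point (NPC, 0.59 nM-46 µM) final concentrations; follow-up screens used 11-point dilutions.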

[9] = qHTS of pediatric cancer cell lines to identify multiple opportunities for drug repurposing: Primary screen for RD cells (AID 1347104); also: nearly all actives have a fitted effect of over 55% in size; also: potency is read from the fitted curve at half-maximal effect;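 as to activity change, negative = cytotoxic: plate controls were DMSO for no effect and bortezomib for full effect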
Procedure, shortened: as §2

[10] = qHTS of pediatric cancer cell lines to identify multiple opportunities for drug repurposing: Primary screen for Rh30 cells (AID 1347107); also: nearly all actives have a fitted effect of over 75% in size; also: potency is read from the fitted curve at half-maximal effect; as to activity change, negative = cytotoxic: series mostly up to about 46 µM; % is scaled to controls: 0 for no effect and ±100 for the full control effect
Procedure, shortened: as §3

COc1ccc(-c2cc(=O)c3c(O)cc(O[C@@H]4O[C@H](CO[C@@H]5O[C@@H](C)[C@H](O)[C@@H](O)[C@@H]5O)[C@@H](O)[C@H](O)[C@@H]4O)cc3o2)cc1O
active: Potency [1] 27.1 µM | Potency [2] 16.6 µM
inactive: Potency [3] | Potency [4] | Potency [5] | Potency [6] | Potency [7] | Potency [8]

O=C1C(CCC(O)c2ccc(F)cc2)C(c2ccc(O)cc2)N1c1ccc(F)cc1 (stereo not given)
inactive: Potency [1] | Potency [2] | Potency [3] | Potency [4] | Potency [5] | Potency [9] | Potency [7] | Potency [8] | Potency [10]

CC(C)CN(C[C@@H](O)[C@H](Cc1ccccc1)NC(=O)O[C@H]1CO[C@H]2OCC[C@H]21)S(=O)(=O)c1ccc(N)cc1
active: Potency [2] 18.7 µM | Potency [3] 18.7 µM | Potency [4] 3.85 µM | Potency [6] 12.2 µM | Potency [9] 14.8 µM
inactive: Potency [1] | Potency [5] | Potency [8]

COc1nccc(-c2c(-c3ccc(F)cc3)ncn2C2CCC(O)CC2)n1 (stereo not given)
inactive: Potency [1] | Potency [2] | Potency [3] | Potency [4] | Potency [5] | Potency [6] | Potency [9] | Potency [7]

O=C(O)C1=NC(C(=O)O)CC(C=CN2c3cc(O)c(OC4OC(CO)C(O)C(O)C4O)cc3CC2C(=O)O)=C1 (stereo not given)
inactive: Potency [1] | Potency [2] | Potency [3] | Potency [4] | Potency [5] | Potency [6] | Potency [9] | Potency [7] | Potency [8] | Potency [10]

CO[C@H]1C=CO[C@@]2(C)Oc3c(C)c(O)c4c(O)c(c(C=NN5CCN(C)CC5)c(O)c4c3C2=O)NC(=O)C(C)=CC=C[C@H](C)[C@H](O)[C@@H](C)[C@@H](O)[C@@H](C)[C@H](OC(C)=O)[C@H]1C
inactive: activity change, negative = cytotoxic [1] -10.6% [at 11.4 µM] | activity change, negative = cytotoxic [2] 22.3% [at 9.22 µM] | activity change, negative = cytotoxic [3] -8.14% [at 9.22 µM] | activity change, negative = cytotoxic [4] 2.32% [at 11.5 µM] | activity change, negative = cytotoxic [5] -3.68% [at 9.22 µM] | activity change, negative = cytotoxic [6] -1.83% [at 11.5 µM] | activity change, negative = cytotoxic [7] -12.4% [at 9.22 µM] | activity change, negative = cytotoxic [8] -5.37% [at 9.22 µM] | activity change, negative = cytotoxic [10] -1.05% [at 9.22 µM]

O=c1[nH]nc(OCCCc2ccc(Cl)cc2)c(NCc2cccnc2)c1Br
inactive: Potency [1]
active: Potency [2] 23.5 µM | Potency [3] 18.7 µM | Potency [4] 27.3 µM | Potency [5] 23.5 µM | Potency [6] 19.3 µM | Potency [9] 14.8 µM | Potency [7] 18.7 µM | Potency [10] 23.5 µM

CC(=O)OCC(=O)[C@@]12OC(C)(C)O[C@H]1C[C@H]1[C@@H]3C[C@H](F)C4=CC(=O)C=C[C@]4(C)[C@@]3(F)[C@@H](O)C[C@@]12C
inactive: Potency [1] | Potency [2] | Potency [3] | Potency [4] | Potency [5] | Potency [9] | Potency [7] | Potency [8] | Potency [10]

CCN1C[C@H](C)n2c(c(O)c3c(=O)n(Cc4ccc(F)c(Cl)c4)nc(C(=O)NC)c32)C1=O
inactive: Potency [1] | Potency [2] | Potency [3] | Potency [4] | Potency [6] | Potency [9] | Potency [7] | Potency [10]

OC[C@H]1O[C@@H](Oc2ccc(O)cc2)[C@H](O)[C@@H](O)[C@H]1O
inactive: Potency [1] | Potency [2] | Potency [3] | Potency [4] | Potency [5] | Potency [6] | Potency [9] | Potency [7] | Potency [8]

COc1cc(C=CC(=O)O)ccc1O
inactive: Potency [1] | Potency [2] | Potency [3] | Potency [4] | Potency [5] | Potency [9] | Potency [7] | Potency [8] | Potency [10]

O=C1Nc2ccc(I)cc2C1=Cc1cc(Br)c(O)c(Br)c1
inactive: Potency [1] | Potency [2] | Potency [3] | Potency [4] | Potency [5] | Potency [9] | Potency [7] | Potency [8] | Potency [10]

Cc1ccccc1C(=O)c1ccc(Nc2ccc(Br)cc2N)cc1Cl
inactive: Potency [1]
active: Potency [2] 20.9 µM

CN[C@@H]1CN(c2ccc3c(=O)c(C(=O)O)cn(-c4nccs4)c3n2)C[C@@H]1OC
inactive: Potency [8]
active: Potency [1] 9.37 µM | Potency [2] 1.62 µM | Potency [3] 1.02 µM | Potency [4] 9.43 µM | Potency [6] 16.8 µM | Potency [9] 14.4 µM

COc1cc2nc(-c3cc(F)ccc3O)nc(N[C@@H]3CNC[C@@H]3C(C)(C)O)c2cc1OC
active: Potency [1] 30.4 µM | Potency [2] 16.6 µM | Potency [3] 13.2 µM | Potency [4] 27.3 µM | Potency [5] 18.7 µM | Potency [9] 33.2 µM

N#CC(=C1Nc2ccccc2S1)c1ccnc(OCc2ccc(CN3CCOCC3)cc2)n1
active: Potency [1] 0.482 µM | Potency [2] 0.0526 µM | Potency [3] 1.48 µM | Potency [4] 0.172 µM | Potency [6] 0.344 µM | Potency [9] 0.662 µM | Potency [7] 3.72 µM

C=C[C@@H]1CN2CCC1C[C@@H]2C(O)c1ccnc2ccc(OC)cc12 (stereo not given in full)
inactive: Potency [1] | Potency [2] | Potency [3] | Potency [4] | Potency [5] | Potency [6] | Potency [7] | Potency [8] | Potency [10]

O=C(O)C1=CC(O)C(O)[C@H](O)C1 (stereo not given in full)
inactive: Potency [1] | Potency [2] | Potency [3] | Potency [4] | Potency [5] | Potency [6] | Potency [9] | Potency [7] | Potency [10]
